# Assay results as given in PubChem BioAssay (EPA / NIEHS).
# Calls of active or inactive are those of the source. The calls were made as follows: active = hit-call score of the fitted dose curve at least 0.9, where 1 is the maximum; inactive = score below 0.9.
# Assays:
# Details in all cases: primary human HUVEC with PBMC; actives raise or lower the signal
# [1] = read-out: Macrophage colony-stimulating factor (MCSF), CSF1 (gene 1435); assay: BSK_LPS_MCSF: BioMAP Diversity Plus: LPS Assay for Macrophage colony-stimulating factor (MCSF) Biomarker Activity (AID 2283083)
# Method in brief: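 Bidirectional fitting against DMSO was applied to M-CSF levels read by ELISA at 24 h post-dose. The system pairs human umbilical vein endothelium with peripheral blood mononuclear cells; parallel SRB staining tracked cytotoxicity.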
# [2] = read-out: Tissue Factor, F3 (gene 2152); assay: BSK_LPS_TissueFactor: BioMAP Diversity Plus: LPS Assay for Tissue Factor Biomarker Activity (AID 2283084)
# Method in brief: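 Compound was added to an endothelial cell/PBMC co-culture, and after 24 h tissue factor (CD142) was read by ELISA. Gain or loss of signal was fitted against a DMSO baseline, and parallel SRB staining (560 nm) tracked overt cytotoxicity.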
# [3] = read-out: Tumor necrosis factor (Homo sapiens) (UniProt P01375); assay: BSK_LPS_TNFa: BioMAP Diversity Plus: LPS Assay for Tumour Necrosis Factor alpha (TNFa) Biomarker Activity (AID 2283085);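 as to AC50: TNFa protein level quantified by ELISA in the co-culture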
# Method in brief: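 HUVEC/PBMC co-culture, LPS-stimulated; 24 h post-dose; TNFa by ELISA; gain or loss of signal fitted bidirectionally vs DMSO baseline.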
# [4] = read-out: Vascular cell adhesion molecule 1 (VCAM1), VCAM1 (gene 7412); assay: BSK_LPS_VCAM1: BioMAP Diversity Plus: LPS Assay for Vascular cell adhesion molecule 1 (VCAM1) Biomarker Activity (AID 2283086)
# Method in brief: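 ELISA read-out of VCAM-1 at 24 h post-dosing in an LPS-driven HUVEC/PBMC primary human co-culture; gain or loss of signal fitted bidirectionally against DMSO baseline. Cytotoxicity tracked in parallel cultures by SRB total-protein staining.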
# CD38, CD38 (gene 952) = assay: BSK_SAg_CD38: BioMAP Diversity Plus: SAg Assay for CD38 Biomarker Activity (AID 2283087)
# Method in brief: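 Measures CD38 on a human endothelial/PBMC co-culture driven by SEB and TSST-1, 24 h after compound exposure, using ELISA with fluorescence detection; DMSO defines baseline for bidirectional curve fitting.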
# CD40, CD40 (gene 958) = assay: BSK_SAg_CD40: BioMAP Diversity Plus: SAg Assay for CD40 Biomarker Activity (AID 2283088)
# Method in brief: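 CD40 is measured by fluorescence ELISA in an endothelial/PBMC primary human co-culture at 24 h post-dose. Fitting is bidirectional, DMSO baseline. Parallel SRB staining (560 nm) flags cytotoxicity.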
# CD69, CD69 (gene 969) = assay: BSK_SAg_CD69: BioMAP Diversity Plus: SAg Assay for CD69 Biomarker Activity (AID 2283089);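 as to AC50: cell surface CD69 protein quantified by ELISA with fluorescence detection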
# Method in brief: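 Values derive from bidirectional fitting relative to DMSO vehicle. Cells: umbilical vein endothelium plus peripheral blood mononuclear cells, treated 24 h before fluorescent ELISA for CD69.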
# [5] = read-out: Monocyte Chemoattractant Protein-1 (MCP1), CCL2 (gene 6347); assay: BSK_SAg_MCP1: BioMAP Diversity Plus: SAg Assay for Monocyte Chemoattractant Protein-1 (MCP1) Biomarker Activity (AID 2283090)
# Method in brief: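 Values derive from bidirectional fitting of ELISA-measured MCP1 against DMSO controls. Readings were taken 24 h after dosing human vascular endothelial cells co-cultured with peripheral blood mononuclear cells under superantigen stimulation.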
# [6] = read-out: E-selectin (Homo sapiens) (UniProt P16581); assay: BSK_SAg_Eselectin: BioMAP Diversity Plus: SAg Assay for Eselectin Biomarker Activity (AID 2283091)
# Method in brief: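 Cell-surface E-selectin is read by ELISA at 24 h in the SAg co-culture of HUVEC and PBMC. Curves are fitted in both directions relative to DMSO. Parallel SRB total-protein staining tracks overt toxicity.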
# [7] = read-out: Monokine induced gamma interferon (MIG), CXCL9 (gene 4283); assay: BSK_SAg_MIG: BioMAP Diversity Plus: SAg Assay for Monokine induced gamma interferon (MIG) Biomarker Activity (AID 2283092)
# Method in brief: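 Values reflect bidirectional fitting of ELISA-measured MIG against DMSO vehicle, taken 24 h after dosing of a co-culture of human umbilical vein endothelial cells and peripheral blood mononuclear cells.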
# Tumor necrosis factor (Homo sapiens), sequence (P01375 whole entry, looked up): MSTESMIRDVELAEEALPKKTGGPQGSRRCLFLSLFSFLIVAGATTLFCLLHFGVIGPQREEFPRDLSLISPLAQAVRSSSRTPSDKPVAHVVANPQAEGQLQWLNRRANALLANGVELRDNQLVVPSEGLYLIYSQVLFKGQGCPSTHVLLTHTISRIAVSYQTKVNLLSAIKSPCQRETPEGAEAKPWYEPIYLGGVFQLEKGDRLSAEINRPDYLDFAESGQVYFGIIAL
# E-selectin (Homo sapiens), sequence (P16581 whole entry, looked up): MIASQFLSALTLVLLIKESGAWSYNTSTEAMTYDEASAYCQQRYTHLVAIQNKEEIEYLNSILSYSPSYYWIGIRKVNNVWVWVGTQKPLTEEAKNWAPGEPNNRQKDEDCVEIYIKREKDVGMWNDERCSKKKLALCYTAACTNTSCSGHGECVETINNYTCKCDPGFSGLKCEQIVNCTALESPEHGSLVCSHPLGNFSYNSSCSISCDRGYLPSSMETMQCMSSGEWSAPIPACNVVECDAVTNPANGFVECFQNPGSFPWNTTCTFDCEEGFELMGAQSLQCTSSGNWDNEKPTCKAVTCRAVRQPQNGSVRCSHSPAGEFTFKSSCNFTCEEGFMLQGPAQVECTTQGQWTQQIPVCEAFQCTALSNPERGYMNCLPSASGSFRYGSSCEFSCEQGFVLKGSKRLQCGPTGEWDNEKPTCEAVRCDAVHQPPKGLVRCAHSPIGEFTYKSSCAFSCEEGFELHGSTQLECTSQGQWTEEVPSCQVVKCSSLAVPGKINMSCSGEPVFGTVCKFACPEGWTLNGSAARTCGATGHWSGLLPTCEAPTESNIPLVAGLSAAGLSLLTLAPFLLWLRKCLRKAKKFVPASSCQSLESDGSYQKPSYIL
smiles,measurement,setting,value
Cc1c2ccccc2c(C)c2c1ccc1ccccc12,AC50,[1],20 µM (active)
same,outcome,[2],inactive
same,outcome,[3],inactive
same,AC50,[4],24.1 µM (active)
same,AC50,"CD38, CD38 (gene 952)",28.6 µM (active)
same,AC50,"CD40, CD40 (gene 958)",22.3 µM (active)
same,AC50,"CD69, CD69 (gene 969)",20 µM (active)
same,outcome,[5],inactive
same,AC50,[6],5.2 µM (active)
same,outcome,[7],inactive
CCCC(=O)OCCC(C)C,outcome,[1],inactive
same,outcome,[2],inactive
same,outcome,[3],inactive
same,outcome,[4],inactive
same,outcome,"CD38, CD38 (gene 952)",inactive
same,outcome,"CD40, CD40 (gene 958)",inactive
same,outcome,"CD69, CD69 (gene 969)",inactive
same,outcome,[5],inactive
same,outcome,[6],inactive
same,outcome,[7],inactive
CCO[Si](CCCNC(N)=O)(OCC)OCC,outcome,[1],inactive
same,outcome,[2],inactive
same,outcome,[3],inactive
same,outcome,[4],inactive
same,outcome,"CD38, CD38 (gene 952)",inactive
same,outcome,"CD40, CD40 (gene 958)",inactive
same,outcome,"CD69, CD69 (gene 969)",inactive
same,outcome,[5],inactive
same,outcome,[6],inactive
same,outcome,[7],inactive
c1ccc2n[nH]nc2c1,outcome,[1],inactive
same,outcome,[2],inactive
same,outcome,[3],inactive
same,outcome,[4],inactive
same,outcome,"CD38, CD38 (gene 952)",inactive
same,outcome,"CD40, CD40 (gene 958)",inactive
same,outcome,"CD69, CD69 (gene 969)",inactive
same,outcome,[5],inactive
same,outcome,[6],inactive
same,outcome,[7],inactive
Cc1cc2c(cc1C(F)(F)F)N(C(=O)Nc1ccc(Oc3cccnc3C)nc1)CC2,AC50,[1],26.8 µM (active)
same,outcome,[2],inactive
same,outcome,[3],inactive
same,AC50,[4],14.4 µM (active)
same,AC50,"CD38, CD38 (gene 952)",7.33 µM (active)
same,outcome,"CD69, CD69 (gene 969)",inactive
same,outcome,[5],inactive
same,outcome,[6],inactive
same,outcome,[7],inactive
Cc1ccc2oc(CN(Cc3ccccc3)C(=O)Nc3c(F)cc(F)cc3F)c(-c3ccc(Cl)cc3)c2c1,outcome,[1],inactive
same,outcome,[2],inactive
same,outcome,[3],inactive
same,outcome,[4],inactive
same,outcome,"CD38, CD38 (gene 952)",inactive
same,outcome,"CD69, CD69 (gene 969)",inactive
same,outcome,[5],inactive
same,outcome,[6],inactive
same,outcome,[7],inactive
CC(C)(C)c1csc(-c2cc3cc(OCc4ccccc4CC(=O)O)ccc3o2)n1,AC50,[1],27.2 µM (active)
same,outcome,[2],inactive
same,AC50,[3],17.7 µM (active)
same,AC50,[4],18.8 µM (active)
same,AC50,"CD38, CD38 (gene 952)",17.9 µM (active)
same,AC50,"CD69, CD69 (gene 969)",19.8 µM (active)
same,AC50,[5],29.9 µM (active)
same,AC50,[6],32.1 µM (active)
same,AC50,[7],38.5 µM (active)
CCCCCCCCOc1ccc(C(=O)c2ccccc2)c(O)c1,outcome,[1],inactive
same,AC50,[2],12.6 µM (active)
same,outcome,[3],inactive
same,outcome,[4],inactive
same,AC50,"CD38, CD38 (gene 952)",15.7 µM (active)
same,outcome,"CD69, CD69 (gene 969)",inactive
same,outcome,[5],inactive
same,outcome,[6],inactive
same,outcome,[7],inactive
O=C(O)Cn1c(=O)n(Cc2ccc(Br)cc2F)c(=O)c2ccc(Cl)cc21,outcome,[1],inactive
same,outcome,[2],inactive
same,AC50,[3],1.07 µM (active)
same,outcome,[4],inactive
same,outcome,"CD38, CD38 (gene 952)",inactive
same,outcome,"CD69, CD69 (gene 969)",inactive
same,outcome,[5],inactive
same,outcome,[6],inactive
same,outcome,[7],inactive
Cc1cc(F)ccc1-c1cc(N2CC[C@@H](O)[C@H]2CO)ncc1N(C)C(=O)C(C)(C)c1cc(C(F)(F)F)cc(C(F)(F)F)c1,AC50,[1],10.8 µM (active)
same,AC50,[2],12.9 µM (active)
same,AC50,[3],10.7 µM (active)
same,AC50,[4],11.2 µM (active)
same,AC50,"CD38, CD38 (gene 952)",10.2 µM (active)
same,AC50,"CD69, CD69 (gene 969)",10.5 µM (active)
same,AC50,[5],10.3 µM (active)
same,AC50,[6],10.2 µM (active)
same,AC50,[7],13.1 µM (active)
Oc1ccc2ccccc2c1,outcome,[1],inactive
same,outcome,[2],inactive
same,outcome,[3],inactive
same,outcome,[4],inactive
same,outcome,"CD38, CD38 (gene 952)",inactive
same,outcome,"CD69, CD69 (gene 969)",inactive
same,outcome,[5],inactive
same,AC50,[6],10.8 µM (active)
same,outcome,[7],inactive
COc1cccc([C@H](O)C2CCN(CCc3ccc(F)cc3)CC2)c1OC,outcome,[1],inactive
same,outcome,[2],inactive
same,outcome,[3],inactive
same,outcome,[4],inactive
same,outcome,"CD38, CD38 (gene 952)",inactive
same,outcome,"CD69, CD69 (gene 969)",inactive
same,outcome,[5],inactive
same,outcome,[6],inactive
same,outcome,[7],inactive
COCC(C)OCC(C)OCC(C)O (stereo not drawn),outcome,[1],inactive
same,outcome,[2],inactive
same,outcome,[3],inactive
same,outcome,[4],inactive
same,outcome,"CD38, CD38 (gene 952)",inactive
same,outcome,"CD69, CD69 (gene 969)",inactive
same,outcome,[5],inactive
same,outcome,[6],inactive
same,outcome,[7],inactive
CCCCOC(=O)c1ccc(O)cc1,outcome,[1],inactive
same,outcome,[2],inactive
same,outcome,[3],inactive
same,outcome,[4],inactive
same,outcome,"CD38, CD38 (gene 952)",inactive
same,outcome,"CD69, CD69 (gene 969)",inactive
same,outcome,[5],inactive
same,outcome,[6],inactive
same,outcome,[7],inactive
O=c1[nH]sc2ccccc12,AC50,[1],12 µM (active)
same,AC50,[2],17.7 µM (active)
same,AC50,[3],9.18 µM (active)
same,AC50,[4],9.14 µM (active)
same,AC50,"CD38, CD38 (gene 952)",8.45 µM (active)
same,AC50,"CD69, CD69 (gene 969)",13.1 µM (active)
same,AC50,[5],15.3 µM (active)
same,AC50,[6],12.3 µM (active)
same,AC50,[7],28.8 µM (active)
CO[C@H]1/C=C/O[C@@]2(C)Oc3c(C)c(O)c4c(O)c(c(/C=N/N5CCN(C)CC5)c(O)c4c3C2=O)NC(=O)/C(C)=C\C=C\[C@H](C)[C@H](O)[C@@H](C)[C@@H](O)[C@@H](C)[C@H](OC(C)=O)[C@@H]1C,outcome,[1],inactive
same,outcome,[2],inactive
same,outcome,[3],inactive
same,outcome,[4],inactive
same,outcome,"CD38, CD38 (gene 952)",inactive
same,AC50,"CD69, CD69 (gene 969)",0.64 µM (active)
same,outcome,[5],inactive
same,outcome,[6],inactive
same,outcome,[7],inactive
Clc1ccccc1C(c1ccccc1)(c1ccccc1)n1ccnc1,AC50,[1],28.3 µM (active)
same,AC50,[2],31.9 µM (active)
same,AC50,[3],32.9 µM (active)
same,AC50,[4],22.4 µM (active)
same,AC50,"CD38, CD38 (gene 952)",25.9 µM (active)
same,AC50,"CD69, CD69 (gene 969)",24.3 µM (active)
same,AC50,[5],26.1 µM (active)
same,AC50,[6],14 µM (active)
same,AC50,[7],35.1 µM (active)
C[C@]12CC[C@@H]3c4ccc(O)cc4CC[C@H]3[C@@H]1CCC2=O,outcome,[1],inactive
same,outcome,[2],inactive
same,outcome,[3],inactive
same,outcome,[4],inactive
same,outcome,"CD38, CD38 (gene 952)",inactive
same,outcome,"CD69, CD69 (gene 969)",inactive
same,outcome,[5],inactive
same,outcome,[6],inactive
same,outcome,[7],inactive
CCCCCCCCCCCO,outcome,[1],inactive
same,outcome,[2],inactive
same,outcome,[3],inactive
same,outcome,[4],inactive
same,outcome,"CD38, CD38 (gene 952)",inactive
same,outcome,"CD69, CD69 (gene 969)",inactive
same,outcome,[5],inactive
same,outcome,[6],inactive
same,outcome,[7],inactive
CCCCCCCCCCCC[N+](C)(C)C,AC50,[1],26 µM (active)
same,AC50,[2],32.4 µM (active)
same,AC50,[3],31.7 µM (active)
same,AC50,[4],25.7 µM (active)
same,AC50,"CD38, CD38 (gene 952)",17.4 µM (active)
same,AC50,"CD69, CD69 (gene 969)",18.1 µM (active)
same,AC50,[5],18.4 µM (active)
same,AC50,[6],32.2 µM (active)
same,AC50,[7],29.4 µM (active)
c1ccc2ccccc2c1,outcome,[1],inactive
same,outcome,[2],inactive
same,outcome,[3],inactive
same,outcome,[4],inactive
same,outcome,"CD38, CD38 (gene 952)",inactive
same,outcome,"CD69, CD69 (gene 969)",inactive
same,outcome,[5],inactive
same,outcome,[6],inactive
same,outcome,[7],inactive
